{
  "source": "PubChem BioAssay (EPA / NIEHS)",
  "note": "Active and inactive are the calls of the source. The calls were made as follows: active = hit-call score of the fitted dose curve at least 0.9, where 1 is the maximum; inactive = score below 0.9.",
  "data": [
    {"molecular_target": "Aryl hydrocarbon receptor (Homo sapiens) (UniProt P35869)", "sequence (P35869 whole entry, looked up)": "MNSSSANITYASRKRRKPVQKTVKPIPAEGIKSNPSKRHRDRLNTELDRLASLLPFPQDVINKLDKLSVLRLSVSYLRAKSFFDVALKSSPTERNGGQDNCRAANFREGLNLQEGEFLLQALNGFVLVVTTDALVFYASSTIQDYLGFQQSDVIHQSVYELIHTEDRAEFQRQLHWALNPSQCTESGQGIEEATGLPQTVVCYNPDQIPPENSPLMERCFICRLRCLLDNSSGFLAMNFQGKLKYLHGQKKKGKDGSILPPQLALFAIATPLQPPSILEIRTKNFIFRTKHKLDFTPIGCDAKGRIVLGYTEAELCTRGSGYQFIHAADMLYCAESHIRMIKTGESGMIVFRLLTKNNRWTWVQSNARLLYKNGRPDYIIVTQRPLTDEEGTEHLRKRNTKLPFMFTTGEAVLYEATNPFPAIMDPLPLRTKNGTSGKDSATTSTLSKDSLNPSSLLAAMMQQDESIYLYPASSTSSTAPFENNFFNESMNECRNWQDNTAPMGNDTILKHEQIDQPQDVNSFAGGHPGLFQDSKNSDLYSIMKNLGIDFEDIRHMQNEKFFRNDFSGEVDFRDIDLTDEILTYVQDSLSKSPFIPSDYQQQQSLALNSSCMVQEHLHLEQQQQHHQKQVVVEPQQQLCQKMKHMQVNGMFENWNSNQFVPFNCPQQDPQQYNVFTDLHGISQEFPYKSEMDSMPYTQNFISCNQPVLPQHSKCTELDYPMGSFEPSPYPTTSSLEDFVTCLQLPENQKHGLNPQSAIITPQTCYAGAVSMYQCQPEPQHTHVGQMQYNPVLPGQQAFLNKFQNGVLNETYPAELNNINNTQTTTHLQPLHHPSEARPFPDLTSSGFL", "experiment": "ATG_Ahr_CIS: Attagene CIS-FACTORIAL HepG2 Assay for human Aryl Hydrocarbon Receptor (Ahr) (AID 2282930)", "settings": "HepG2 AhR cis-factorial reporter transcription; actives raise or lower the signal", "description": "ATG_CIS is a cell-based, multiplexed-readout assay that uses HepG2, a human liver cell line, with measurements taken at 24 hours after chemical dosing in a 24-well plate.ATG_Ahr_CIS is one of 52 assay component(s) measured or calculated from the ATG_CIS assay. It is designed to make measurements of mRNA induction, a form of inducible reporter, as detected with fluorescence intensity signals by Reverse transcription polymerase chain reaction (RT-PCR) and Capillary electrophoresis technology.Data from the assay component ATG_Ahr_CIS was analyzed into 1 assay endpoint. This assay endpoint, ATG_Ahr_CIS, was analyzed with bidirectional fitting relative to DMSO as the negative control and baseline of activity. Using a type of inducible reporter, measures of mRNA for gain or loss-of-signal activity can be used to understand the reporter gene at the transcription factor-level as they relate to the gene AHR. Furthermore, this assay endpoint can be referred to as a primary readout, because this assay has produced multiple assay endpoints where this one serves a reporter gene function. To generalize the intended target to other relatable targets, this assay endpoint is annotated to the dna binding intended target family, where the subfamily is basic helix-loop-helix protein.\nHuman liver HepG2 cells are transiently transfected with multiple reporter transcription units (MRTUs) in 6-well plates using FuGene 6 reagent (Roche; 3 ml FuGene/1 mg DNA). The MRTU constructs are regulated by a cis-regulating element (promoter). […] A major difference between the CIS and TRANS system is that in CIS activities of endogenous TFs are measured, whereas the TRANS assay evaluates changes in activities of exogenous, chimeric NR-Gal4 proteins. […] At the end of 24 hour incubation, total RNA was isolated using TriZol reagent (Invitrogen). The isolated RNA is then reverse-transcribed using oligo(dT) primer and Mo-MLV reverse transcriptase (Invitrogen) with DNAse I (Ambion) treatment for 30 min. The one-tenth of the produced cDNA was amplified by PCR using Taq DNA polymerase (Invitrogen) and two reporter sequence-specific primers. The PCR products were fluorescently labeled by primer extension with 6-arboxyfluorescein (6-FAM) 5'-labeled reporter sequence-specific primer (2 min at 95 C, 20 s at 68 C and 10 min at 72 C) and these products were digested with 5U of HpaI (New England Biolabs) for 2h at 37 C. […] The raw capillary electrophoresis data was processed using Attagraph software (Attagene).", "values": [
      {"smiles": "CC1=C(C=O)C(C)(C)CCC1", "outcome": "inactive"},
      {"smiles": "C=COCC1CCC(COC=C)CC1", "note": "(stereo not given)", "outcome": "inactive"},
      {"smiles": "S=c1[nH][nH]c(=S)s1", "outcome": "inactive"},
      {"smiles": "COc1ccc(OC)cc1", "outcome": "inactive"},
      {"smiles": "O=C(O)CS", "outcome": "inactive"},
      {"smiles": "CC(C)Cc1ccccc1", "outcome": "inactive"},
      {"smiles": "CCCCCCCOC(C)=O", "outcome": "inactive"},
      {"smiles": "COc1ccc(C(C)=O)cc1", "outcome": "inactive"},
      {"smiles": "CCC(C)(C)C1CCC(OC)CC1", "note": "(stereo not given)", "outcome": "inactive"},
      {"smiles": "CCCCCCC(C)O", "note": "(stereo not given)", "outcome": "inactive"},
      {"smiles": "CC/C=C\\CCOC(C)OCC", "note": "(stereo not given)", "outcome": "inactive"},
      {"smiles": "Nc1ccc(O)c(N)c1", "AC50": "14.5 µM (active)"},
      {"smiles": "CCCCCCCCCCCCS", "outcome": "inactive"},
      {"smiles": "CC1=CCC(=C(C)C)CC1", "outcome": "inactive"},
      {"smiles": "C=CC(C)(CCC=C(C)C)OC(=O)CC", "note": "(stereo not given)", "outcome": "inactive"},
      {"smiles": "FC(F)(F)c1ccc(Cl)c(Cl)c1", "outcome": "inactive"},
      {"smiles": "CCCCCCC(O)CCOC(C)=O", "note": "(stereo not given)", "outcome": "inactive"},
      {"smiles": "CCCCOC(=O)C(C)OC(=O)CCC", "note": "(stereo not given)", "outcome": "inactive"},
      {"smiles": "CCCCCC#CC(=O)OC", "outcome": "inactive"},
      {"smiles": "CC1=CCC(C(C)C)=CC1", "outcome": "inactive"},
      {"smiles": "CC(=O)CC(C)(C)C1CCCCC1", "outcome": "inactive"},
      {"smiles": "OCCCO", "outcome": "inactive"},
      {"smiles": "Cc1cc(O)c(C)c(C)c1O", "AC50": "17.8 µM (active)"},
      {"smiles": "CC(CO)c1ccccc1", "note": "(stereo not given)", "outcome": "inactive"},
      {"smiles": "CC(C)OB(OC(C)C)OC(C)C", "outcome": "inactive"},
      {"smiles": "O=C1OC2(c3ccc(O)cc3Oc3cc(O)ccc32)c2ccccc21", "AC50": "25.9 µM (active)"},
      {"smiles": "C=C(C)C(N)=O", "outcome": "inactive"},
      {"smiles": "CC(C)(CO)CO", "outcome": "inactive"},
      {"smiles": "C=CC(=O)OCCCCCC", "outcome": "inactive"},
      {"smiles": "CC(C)(C)c1cccc(O)c1", "outcome": "inactive"},
      {"smiles": "[Na+]", "outcome": "inactive"},
      {"smiles": "Nc1cc([N+](=O)[O-])ccc1C(=O)O", "AC50": "20.3 µM (active)"},
      {"smiles": "COc1ccccc1NC(=O)CC(C)=O", "AC50": "34.8 µM (active)"},
      {"smiles": "C=CCCCCCCCCC(=O)OCC", "outcome": "inactive"},
      {"smiles": "CC(=O)CCC(=O)O", "outcome": "inactive"},
      {"smiles": "CCCC[N+](C)(CCCC)CCCC", "outcome": "inactive"},
      {"smiles": "Cc1ccncc1", "outcome": "inactive"},
      {"smiles": "C=CCOCC(O)CO", "note": "(stereo not given)", "outcome": "inactive"},
      {"smiles": "c1ccc2scnc2c1", "AC50": "50.8 µM (active)"},
      {"smiles": "Nc1ccc(N)c([N+](=O)[O-])c1", "AC50": "3.14 µM (active) [middle of 5 runs]"}
    ]}
  ]
}
